Results filed as inconclusive are left out. Entries that show only a call come without a potency. Active and inactive are the calls of the source. The call rests on the fitted dose curve; in most records, active means well fitted curve in the direction sought with a large enough effect; inconclusive means small, poorly fitted or top-dose-only effect, or another doubt; inactive means no such curve, though single readings can be large; an effect the other way counts as inactive or inconclusive.

Sequence of Lysine-specific demethylase 5B (Homo sapiens) (Q9UGL1 whole entry, looked up): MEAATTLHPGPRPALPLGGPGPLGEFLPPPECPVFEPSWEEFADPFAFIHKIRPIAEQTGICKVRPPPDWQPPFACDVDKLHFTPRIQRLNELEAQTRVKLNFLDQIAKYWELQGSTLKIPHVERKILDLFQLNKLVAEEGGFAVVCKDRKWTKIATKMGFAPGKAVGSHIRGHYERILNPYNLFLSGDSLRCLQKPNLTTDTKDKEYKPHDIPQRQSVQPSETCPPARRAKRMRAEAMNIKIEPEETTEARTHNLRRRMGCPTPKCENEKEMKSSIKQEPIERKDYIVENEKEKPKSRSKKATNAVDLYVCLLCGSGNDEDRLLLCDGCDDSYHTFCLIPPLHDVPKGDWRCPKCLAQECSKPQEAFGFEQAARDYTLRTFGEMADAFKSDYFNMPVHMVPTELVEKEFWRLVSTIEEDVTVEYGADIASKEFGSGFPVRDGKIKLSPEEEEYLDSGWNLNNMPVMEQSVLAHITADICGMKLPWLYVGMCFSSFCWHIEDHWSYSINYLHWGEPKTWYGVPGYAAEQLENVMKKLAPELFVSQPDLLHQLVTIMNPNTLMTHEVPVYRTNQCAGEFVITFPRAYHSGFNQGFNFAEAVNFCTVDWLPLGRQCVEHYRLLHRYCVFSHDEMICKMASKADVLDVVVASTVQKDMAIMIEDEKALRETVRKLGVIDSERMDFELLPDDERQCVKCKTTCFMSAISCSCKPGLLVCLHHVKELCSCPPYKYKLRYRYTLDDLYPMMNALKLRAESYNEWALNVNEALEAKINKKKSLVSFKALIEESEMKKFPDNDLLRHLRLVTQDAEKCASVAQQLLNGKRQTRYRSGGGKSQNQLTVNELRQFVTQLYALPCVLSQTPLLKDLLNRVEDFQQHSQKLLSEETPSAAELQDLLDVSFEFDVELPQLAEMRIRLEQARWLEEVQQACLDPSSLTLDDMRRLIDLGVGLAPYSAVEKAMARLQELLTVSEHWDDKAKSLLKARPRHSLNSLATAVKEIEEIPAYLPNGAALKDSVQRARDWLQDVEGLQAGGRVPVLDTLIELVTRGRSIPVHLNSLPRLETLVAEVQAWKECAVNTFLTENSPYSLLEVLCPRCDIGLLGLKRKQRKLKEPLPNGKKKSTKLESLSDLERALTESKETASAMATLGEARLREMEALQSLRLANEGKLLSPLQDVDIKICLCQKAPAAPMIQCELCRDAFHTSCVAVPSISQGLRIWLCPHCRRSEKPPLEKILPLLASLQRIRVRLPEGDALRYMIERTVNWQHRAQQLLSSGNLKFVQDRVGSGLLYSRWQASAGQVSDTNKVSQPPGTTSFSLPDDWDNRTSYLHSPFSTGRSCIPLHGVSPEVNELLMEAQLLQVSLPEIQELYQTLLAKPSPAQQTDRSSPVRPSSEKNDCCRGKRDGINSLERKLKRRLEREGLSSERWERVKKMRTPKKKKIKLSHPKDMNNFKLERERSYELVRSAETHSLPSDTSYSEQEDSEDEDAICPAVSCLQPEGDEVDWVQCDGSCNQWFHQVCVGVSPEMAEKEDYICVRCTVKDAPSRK

In the first assay the target is Lysine-specific demethylase 5B (Homo sapiens) (UniProt Q9UGL1). In words: Optimization screen for KDM5B Histone Demethylases FDH coupled qHTS against the LOPAC library (AID 1347166). The settings on record: KDM5B demethylation, FDH-coupled NADH fluorescence (FDH is formaldehyde dehydrogenase); series mostly up to 57.5 µM. Put shortly:
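KDM5BDeltaAP (200nM final) preincubated 10 min with compound, then 12.5uM H3K4Me3, 25uM a-ketoglutarate, ascorbate, Fe(II), NAD+ and FDH added; 50mM HEPES pH 7.5, 0.01% Tween-20. NADH fluorescence (340/450 nm) change over 30 min, room temperature.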
On the technique in general: In qHTS, concentration-response curves come from the screen itself.
In the case of `CC(CN1c2ccccc2Sc2ccccc21)N(C)C` (configuration not stated), the compound was called inactive.
For `COCCOC(=O)C1=C(C)NC(C)=C(C(=O)OC/C=C/c2ccccc2)C1c1cccc([N+](=O)[O-])c1` (configuration not stated), the compound was called inactive.
With `Nc1ncnc2c1ncn2[C@@H]1O[C@H](CO)[C@@H](O)[C@H]1O`, the compound was classed as inactive.
The same measure, in the same setting: with `N=c1c[n+](N2CCOCC2)[n-]o1` the entry was “inactive”; with `CC(C)(C)c1onc(OCP(=O)(O)O)c1CC(N)C(=O)O` (configuration not stated), “inactive”.
The same measure, in the same setting: for `O=C1N=C(O)CN1/N=C/c1ccc(-c2ccc([N+](=O)[O-])cc2)o1` the value was “inactive”; for `C[C@](N)(Cc1ccc(O)cc1)C(=O)O`, “inactive”; for `CC(C)(C)[C@]1(O)CCN2C[C@H]3c4ccccc4CCc4cccc(c43)[C@@H]2C1`, “inactive”.
In the case of `OCCN1CCN(CCCN2c3ccccc3Sc3ccc(Cl)cc32)CC1`, the call was inactive.

Tested on in a further assay: not listed separately
In words: qHTS to identify inhibitors of the type 1 interferon - major histocompatibility complex class I in skeletal muscle: primary screen against the NCATS LOPAC collection (AID 1347405).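 Further: lytic HiBiT luminescence reporting HLA-B protein level.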 Further: potency means the concentration at half of the fitted maximal effect. The settings on record: iHSKM muscle cells, IFN-b-induced MHC-I HiBiT luminescence, 24 h; series mostly up to 45.9 µM. Put shortly: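 Luminescence from HiBiT fused to endogenous HLA-B in CRISPR-engineered human myoblasts served as the read-out. Cells received 4.0 ng/ml IFN-beta plus compound (seven concentrations, 1:4.3 steps, highest 46 uM final) for 24 hrs before lytic detection.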
As to `CC(CN1c2ccccc2Sc2ccccc21)N(C)C` (configuration not stated), the Potency result is “inactive”.
The same measure, in the same setting: for `COCCOC(=O)C1=C(C)NC(C)=C(C(=O)OC/C=C/c2ccccc2)C1c1cccc([N+](=O)[O-])c1` (configuration not stated) the value was 22.4 µM (active).
On the same count and under the same terms, with `Nc1ncnc2c1ncn2[C@@H]1O[C@H](CO)[C@@H](O)[C@H]1O` the entry was “inactive”; with `CC(C)c1c(C(=O)Nc2ccccc2)c(-c2ccccc2)c(-c2ccc(F)cc2)n1CC[C@@H](O)C[C@@H](O)CC(=O)O`, “inactive”; with `Cc1cc(N)c2ccccc2[n+]1CCCCCCCCCC[n+]1c(C)cc(N)c2ccccc21`, “inactive”.
The same measure, in the same setting: for `N=c1c[n+](N2CCOCC2)[n-]o1` the value was “inactive”; for `CC(C)(C)c1onc(OCP(=O)(O)O)c1CC(N)C(=O)O` (configuration not stated), “inactive”.
On to `O=C1N=C(O)CN1/N=C/c1ccc(-c2ccc([N+](=O)[O-])cc2)o1`, for which the Potency entry is “inactive”.
The same measure, in the same setting: with `C[C@](N)(Cc1ccc(O)cc1)C(=O)O` the entry was “inactive”; with `CC(C)(C)[C@]1(O)CCN2C[C@H]3c4ccccc4CCc4cccc(c43)[C@@H]2C1`, “inactive”.

Tested on in a further assay: not listed separately
In words: qHTS to identify inhibitors of the type 1 interferon - major histocompatibility complex class I in skeletal muscle: primary screen against the NCATS Pharmaceutical Collection (AID 1347407). The conditions noted are these: human skeletal muscle cells, IFN-b-induced MHC-I HiBiT luminescence, 24 h; series mostly up to 45.9 µM. In short, it runs like this: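 HLA-B HiBiT myoblasts, dexamethasone-free growth medium + 4 ng/ml IFN-b; compounds pinned 1 h after seeding, […] from 46 uM; 24 h, 37 C, 5% CO2; lytic HiBiT detection, 10 min RT, luminescence.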
For the compound `c1ccc(CN(CC2=NCCN2)c2ccccc2)cc1`, the Potency result is “inactive”.
Still for that read-out and setting: for `CC(CN1c2ccccc2Sc2ccccc21)N(C)C` (configuration not stated) the value was “inactive”; for `Nc1ncnc2c1ncn2[C@@H]1O[C@H](CO)[C@@H](O)[C@H]1O`, “inactive”; for `CC(C)c1c(C(=O)Nc2ccccc2)c(-c2ccccc2)c(-c2ccc(F)cc2)n1CC[C@@H](O)C[C@@H](O)CC(=O)O`, “inactive”.
As for `Cc1cccc(Nc2cc(Cl)nc(SCC(=O)O)n2)c1C`, the Potency result is “inactive”.
For the compound `CCOC(=O)[C@H](CCc1ccccc1)N[C@@H](C)C(=O)N1C(=O)N(C)C[C@H]1C(=O)O`, the Potency result was “inactive”.
Take `C[C@@H]1CN(c2c(F)c(F)c3c(=O)c(C(=O)O)cn(C4CC4)c3c2F)C[C@H](C)N1`: the Potency result was “inactive”.
Regarding `O=C1N=C(O)CN1/N=C/c1ccc(-c2ccc([N+](=O)[O-])cc2)o1`, the Potency result is “inactive”.
Same read-out and setting: with `CN1CCOC(c2ccccc2)c2ccccc2C1` (configuration not stated) the entry was “inactive”.
On to `C[C@](N)(Cc1ccc(O)cc1)C(=O)O`, for which the activity change, negative = inhibition was -0.196% [at 3.83 µM] (inactive).
As for `O=C1Nc2ccc(Cl)cc2[C@@](C#CC2CC2)(C(F)(F)F)O1`, the Potency entry was “inactive”.
On the same count and under the same terms, for `C[C@]12CC[C@@H]3c4ccc(O)cc4CC[C@H]3[C@@H]1CC[C@@H]2OC(=O)CCC1CCCC1` the value was “inactive”.
Still for that read-out and setting: for `OCCN1CCN(CCCN2c3ccccc3Sc3ccc(Cl)cc32)CC1` the value was “inactive”; for `CCN(CC)CCCC(C)Nc1c2ccc(Cl)cc2nc2ccc(OC)cc12` (configuration not stated), “inactive”.
Take `COc1ccc2[nH]c(S(=O)Cc3ncc(C)c(OC)c3C)nc2n1` (configuration not stated): the Potency entry was “inactive”.

Tested on in another assay: not listed separately
In words: qHTS for inhibitors of adenylyl cyclases using a fission yeast platform: a pilot screen against the NCATS LOPAC library (AID 1347410). The settings on record: S. pombe CHP2027, fbp1-GFP fluorescence, 18 h, yeast expressing mammalian AC9 and human GNAS; series mostly up to 57.5 µM. Put shortly: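 Read-out: fbp1-GFP fluorescence by laser scanning cytometry (488 nm laser), a gain of signal when AC/cAMP-PKA signalling is inhibited. Strain CHP2027 expressing AC9, GNAS and PDE4D2; compounds at up to 57 µM; 18 h, 30C.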
As for `CC(CN1c2ccccc2Sc2ccccc21)N(C)C` (configuration not stated), the outcome was inactive.
On the same count and under the same terms, with `COCCOC(=O)C1=C(C)NC(C)=C(C(=O)OC/C=C/c2ccccc2)C1c1cccc([N+](=O)[O-])c1` (configuration not stated) the entry was “inactive”; with `Nc1ncnc2c1ncn2[C@@H]1O[C@H](CO)[C@@H](O)[C@H]1O`, “inactive”; with `CC(C)c1c(C(=O)Nc2ccccc2)c(-c2ccccc2)c(-c2ccc(F)cc2)n1CC[C@@H](O)C[C@@H](O)CC(=O)O`, “inactive”.
The same measure, in the same setting: with `Cc1cc(N)c2ccccc2[n+]1CCCCCCCCCC[n+]1c(C)cc(N)c2ccccc21` the entry was “inactive”; with `N=c1c[n+](N2CCOCC2)[n-]o1`, “inactive”.
`CC(C)(C)c1onc(OCP(=O)(O)O)c1CC(N)C(=O)O` (configuration not stated): the compound was called inactive.
For `O=C1N=C(O)CN1/N=C/c1ccc(-c2ccc([N+](=O)[O-])cc2)o1`, the compound was classed as inactive.
Turning to `C[C@](N)(Cc1ccc(O)cc1)C(=O)O`, the call was inactive.
Regarding `CC(C)(C)[C@]1(O)CCN2C[C@H]3c4ccccc4CCc4cccc(c43)[C@@H]2C1`, the compound was called inactive.
Consider `OCCN1CCN(CCCN2c3ccccc3Sc3ccc(Cl)cc32)CC1`, for which the outcome was inactive.
On to `CCN(CC)CCCC(C)Nc1c2ccc(Cl)cc2nc2ccc(OC)cc12` (configuration not stated), for which the result was inactive.

Tested on in another assay: not listed separately
In words: qHTS to identify inhibitors of the type 1 interferon - major histocompatibility complex class I in skeletal muscle: primary screen against the NCATS Mechanism Interrogation Plate v5.0 (MIPE) Libary (AID 1347411). Further: nearly all actives have a fitted effect of over 65% in size. The conditions noted are these: iHSKM cells + IFN-b, HiBiT-tagged MHC-I luminescence, 24 h; series mostly up to 45.8 µM. Put shortly: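 Luminescence from HiBiT-tagged endogenous HLA-B*08:01 served as the MHC class I read-out. CRISPR-engineered C25cl48 human myoblasts received 4.0 ng/ml IFN-beta plus compound for 24 hrs, with an 11-point, 1:3 series topping at 46 uM final.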
Turning to `Nc1ncnc2c1ncn2[C@@H]1O[C@H](CO)[C@@H](O)[C@H]1O`, the Potency result was “inactive”.
As to `CC(C)c1c(C(=O)Nc2ccccc2)c(-c2ccccc2)c(-c2ccc(F)cc2)n1CC[C@@H](O)C[C@@H](O)CC(=O)O`, the Potency entry is “inactive”.
In the case of `COc1ccc2[nH]c(S(=O)Cc3ncc(C)c(OC)c3C)nc2n1` (configuration not stated), the Potency result was “inactive”.

In a further assay the target is Protein phosphatase 1D (Homo sapiens) (UniProt O15297). In words: RapidFire Mass Spectrometry qHTS Assay for Modulators of WT P53-Induced Phosphatase 1 (WIP1) (AID 1347424).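 Further: amount of dephosphorylated VEPPL-S-QETFS peptide product formed by WIP1.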 The conditions noted are these: WIP1 dephosphorylation of phosphopeptide, RapidFire MS; series mostly up to 63 µM. Put shortly: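 10 nM WIP1 + cpd, 1 h RT; + 2 uM VEPPL-pS-QETFS, 5 min RT; stop 0.5% formic acid; labelled product standard 1 uM; RapidFire MS. Buffer 50 mM Tris pH 7.5, 30 mM MgCl2, 1 mM TCEP.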
Sequence of Protein phosphatase 1D (Homo sapiens) (O15297 whole entry, looked up): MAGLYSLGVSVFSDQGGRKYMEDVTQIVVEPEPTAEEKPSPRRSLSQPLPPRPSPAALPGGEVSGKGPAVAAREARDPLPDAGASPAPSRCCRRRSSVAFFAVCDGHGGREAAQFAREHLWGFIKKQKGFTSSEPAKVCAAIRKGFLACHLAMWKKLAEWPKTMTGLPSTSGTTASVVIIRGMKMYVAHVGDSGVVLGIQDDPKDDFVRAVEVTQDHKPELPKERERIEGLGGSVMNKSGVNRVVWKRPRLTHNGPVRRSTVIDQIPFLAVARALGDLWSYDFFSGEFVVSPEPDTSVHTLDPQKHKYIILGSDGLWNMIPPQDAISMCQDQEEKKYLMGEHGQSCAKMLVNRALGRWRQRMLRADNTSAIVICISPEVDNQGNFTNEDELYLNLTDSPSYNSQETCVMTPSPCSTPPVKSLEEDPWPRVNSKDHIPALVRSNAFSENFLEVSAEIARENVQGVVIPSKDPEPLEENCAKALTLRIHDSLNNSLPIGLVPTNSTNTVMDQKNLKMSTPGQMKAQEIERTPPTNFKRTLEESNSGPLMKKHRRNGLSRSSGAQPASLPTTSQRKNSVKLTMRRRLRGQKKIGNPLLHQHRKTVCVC
Take `O=S(=O)(O)c1cc(I)c(O)c2ncccc12`: the compound was classed as inactive.
On the same count and under the same terms, for `c1ccc(CN(CC2=NCCN2)c2ccccc2)cc1` the value was “inactive”.
Still for that read-out and setting: for `CC(CN1c2ccccc2Sc2ccccc21)N(C)C` (configuration not stated) the value was “inactive”.
Regarding `CC(=O)Oc1ccc(C2(c3ccc(OC(C)=O)cc3)C(=O)Nc3ccccc32)cc1`, the outcome was inactive.
Consider `COCCOC(=O)C1=C(C)NC(C)=C(C(=O)OC/C=C/c2ccccc2)C1c1cccc([N+](=O)[O-])c1` (configuration not stated), for which the result was inactive.
Same read-out and setting: with `NC(=O)NNc1ccccc1` the entry was “inactive”.
With `Nc1ncnc2c1ncn2[C@@H]1O[C@H](CO)[C@@H](O)[C@H]1O`, the result was inactive.
Take `CC(C)c1c(C(=O)Nc2ccccc2)c(-c2ccccc2)c(-c2ccc(F)cc2)n1CC[C@@H](O)C[C@@H](O)CC(=O)O`: the compound was classed as inactive.
Same read-out and setting: for `OCC(CO)N[C@H]1C[C@](O)(CO)[C@@H](O)[C@H](O)[C@H]1O` the value was “inactive”; for `Cc1cccc(Nc2cc(Cl)nc(SCC(=O)O)n2)c1C`, “inactive”.
The same measure, in the same setting: with `C[C@H](N)[C@H](O)c1cccc(O)c1` the entry was “inactive”; with `Oc1cn2c(n1)Nc1ccc(Cl)c(Cl)c1C2`, “inactive”.
For the compound `CCOC(=O)[C@H](CCc1ccccc1)N[C@@H](C)C(=O)N1C(=O)N(C)C[C@H]1C(=O)O`, the result was inactive.
Still for that read-out and setting: with `O=C1O[C@H](CO)[C@@H](O)[C@H](O)[C@H]1O` the entry was “inactive”; with `C[C@@H]1CN(c2c(F)c(F)c3c(=O)c(C(=O)O)cn(C4CC4)c3c2F)C[C@H](C)N1`, “inactive”.
The same measure, in the same setting: for `O=C1N=C(O)CN1/N=C/c1ccc(-c2ccc([N+](=O)[O-])cc2)o1` the value was “inactive”; for `CN1CCOC(c2ccccc2)c2ccccc2C1` (configuration not stated), “inactive”.
In the case of `C[C@](N)(Cc1ccc(O)cc1)C(=O)O`, the activity change, negative = inhibition is 3.41% [at 6.17 µM] (inactive).
Take `O=C1Nc2ccc(Cl)cc2[C@@](C#CC2CC2)(C(F)(F)F)O1`: the compound was classed as inactive.
On the same count and under the same terms, with `O=C1O[C@H]([C@@H](O)CO)C(O)=C1O` the entry was “inactive”; with `C[C@]12CC[C@@H]3c4ccc(O)cc4CC[C@H]3[C@@H]1CC[C@@H]2OC(=O)CCC1CCCC1`, “inactive”.
On the same count and under the same terms, for `NCCNCCNCCN` the value was “inactive”; for `OCCN1CCN(CCCN2c3ccccc3Sc3ccc(Cl)cc32)CC1`, “inactive”.
On the same count and under the same terms, for `CCC(=O)Nc1ccc(O)cc1` the value was “inactive”; for `CCN(CC)CCCC(C)Nc1c2ccc(Cl)cc2nc2ccc(OC)cc12` (configuration not stated), “inactive”.
For the compound `O=c1cc(CO)occ1O`, the call was inactive.
Still for that read-out and setting: for `COc1ccc2[nH]c(S(=O)Cc3ncc(C)c(OC)c3C)nc2n1` (configuration not stated) the value was “inactive”; for `CC1=C(C/C=C(\C)CCC[C@H](C)CCC[C@H](C)CCCC(C)C)C(=O)c2ccccc2C1=O`, “inactive”.
